Measurements reported in PubChem BioAssay (EPA / NIEHS).
Results filed as inconclusive are left out. The source made the active and inactive calls. How the source made its calls: active means hit-call score of the fitted dose curve at least 0.9, where 1 is the maximum; inconclusive means response in the unintended direction; inactive means score below 0.9.

Read-out: glucuronosyltransferase (UGT1A1), UGT1A1 (gene 54658)
Test: CLD_UGT1A1_24hr: CellzDirect (CLD) Gene Expression Assay for glucuronosyltransferase (UGT1A1) at 24 hours (AID 2283696)
Experimental: CLD_24hr is a cell-based, multiplexed-readout assay that uses hepatocyte, a human liver primary cell, with measurements taken at 24 hours after chemical dosing in a 96-well plate.CLD_UGT1A1_24hr is one of 16 assay component(s) measured or calculated from the CLD_24hr assay. It is designed to make measurements of mRNA induction, a form of inducible reporter, as detected with chemiluminescence signals by Quantitative Nuclease Protection Assay (qNPA) technology.Data from the assay component CLD_UGT1A1_24hr was analyzed at the endpoint, CLD_UGT1A1_24hr, in the positive analysis fitting direction relative to DMSO as the negative control and baseline of activity. Using a type of inducible reporter, gain-of-signal activity can be used to understand changes in the reporter gene as they relate to the gene UGT1A1. Furthermore, this assay endpoint can be referred to as a primary readout. To generalize the intended target to other relatable targets, this assay endpoint is annotated to the transferase intended target family, where subfamily is glucuronosyltransferase.
Human hepatocyte cultures were treated daily for two consecutive days with fresh dosing solutions containing appropriate concentrations of the 320 ToxCast chemicals (chemical identities were blinded to CellzDirect and other ToxCast collaborators), vehicle control (0.2% DMSO), and positive control inducers as summarized in Table 1. Due to the large number of treatment groups and chemicals examined, the ToxCast chemicals were divided into two groups (spanning two independent cultures of hepatocytes from separate donor preparations (Hu778: ToxCast plates 1 and 2; Hu776: ToxCast plates 3 and 4). Each preparation of human hepatocyte cultures was treated with respective vehicle control, medium only control, set of six positive controls/reference chemicals for the five hepatic receptor pathways, and a subset of eight of the ToxCast chemicals (indoxacarb, pyrithiobac-sodium, norflurazon, cyhalofop-butyl, methomyl, thiram, acetochlor, and propiconazole). These replicate data, coupled with internal replicates designed within the blinded ToxCast chemical library, provided additional data to evaluate interindividual differences between hepatocyte preparations and their potential impact on chemical profiles.Cell morphology and integrity were evaluated using phase-contrast microscopy as an indicator of hepatocyte cell health (Tyson & Green, 1987). Cultures for each treatment group (i.e., media, vehicle [0.2% DMSO], positive control inducers [multiple concentrations], and the ToxCast chemicals [multiple concentrations]) were observed and cell morphology was assessed relative to vehicle control cultures at each harvest time point (0, 6, 24, or 48 h). […] Images were evaluated at the conclusion of the study to assess changes in cell integrity and account for the effects of chemical exposure on uncharacteristic changes in concentration-dependent gene expression profiles. The results from these determinations of apparent cytotoxicity were annotated (yes/no) alongside the corresponding qNPA data for reference.At the conclusion of each treatment period, hepatocyte cultures (96-well) were washed with 1 volume of HBSS, lysed by addition of 25 ul ArrayPlate lysis buffer (HTG, Tucson, AZ), and 70 ul/well of Denaturation Oil, denatured by incubation at 95C for 10 min, and frozen at approximately -70C until analysis by nuclease protection assay (qNPA) (Roberts et al., 2007). For qNPA analysis, cell lysates were thawed at 50C for approximately 30 min, qNPA probes were added, and samples were incubated at 95C for 10 min to begin the detection process by denaturing the target RNA, dissociating the duplexes and secondary structure hybridization. At the conclusion of the hybridization period, S1 nuclease reagent was added to each sample to digest all nonprotected nucleotides at 50C for 60-90 min. […]

| SMILES | outcome | AC50 |
| --- | --- | --- |
| COP(=O)(OC)OC=C(Cl)Cl | inactive | – |
| COC(=O)c1ccccc1S(=O)(=O)NC(=O)Nc1nc(C)nc(OC)n1 | inactive | – |
| CN1CSC(=S)N(C)C1 | inactive | – |
| O=C1c2ccccc2C(=O)N1SC(Cl)(Cl)Cl | inactive | – |
| O=S(=O)(O)C(F)(F)C(F)(F)C(F)(F)C(F)(F)C(F)(F)C(F)(F)C(F)(F)C(F)(F)F | inactive | – |
| Oc1ccc(Cl)cc1Cc1ccccc1 | inactive | – |
| CNC(=O)Oc1ccccc1OC(C)C | inactive | – |
| O=[N+]([O-])/N=C1\NCCN1Cc1ccc(Cl)nc1 | inactive | – |
| CCc1ccc(C(=O)NN(C(=O)c2cc(C)cc(C)c2)C(C)(C)C)cc1 | – | 4.06 µM (active) |
| O=S1OCC2C(CO1)C1(Cl)C(Cl)=C(Cl)C2(Cl)C1(Cl)Cl (stereo not given) | inactive | – |
| CNC(=O)Oc1cccc(N=CN(C)C)c1 | inactive | – |
| COC(=O)c1ccccc1S(=O)(=O)NC(=O)N(C)c1nc(C)nc(OC)n1 | inactive | – |
| CCOC1Oc2ccc(OS(C)(=O)=O)cc2C1(C)C (stereo not given) | inactive | – |
| CNC(=O)/C=C(\C)OP(=O)(OC)OC | inactive | – |
| O=[N+]([O-])c1c(Cl)c(Cl)c(Cl)c(Cl)c1Cl | inactive | – |
| O=C(O)C(F)(F)C(F)(F)C(F)(F)C(F)(F)C(F)(F)C(F)(F)C(F)(F)F | inactive | – |
| CCC(C)(C)C(=O)OC1=C(c2ccc(Cl)cc2Cl)C(=O)OC12CCCCC2 | inactive | – |
| CCN(CC)C(=O)SCc1ccc(Cl)cc1 | inactive | – |
| C#CCN1C(=O)COc2cc(F)c(N3C(=O)C4=C(CCCC4)C3=O)cc21 | inactive | – |
| CCCN(CCC)c1c([N+](=O)[O-])cc(C(F)(F)F)cc1[N+](=O)[O-] | inactive | – |

| SMILES | outcome | AC50 |
| --- | --- | --- |
| C[C@H]1[C@H](c2ccc(Cl)cc2)SC(=O)N1C(=O)NC1CCCCC1 | inactive | – |
| COP(=S)(OC)Oc1ccc(SC)c(C)c1 | inactive | – |
| CCC(C)(NC(=O)c1cc(Cl)c(C)c(Cl)c1)C(=O)CCl (stereo not given) | inactive | – |
| CC(C)(C)C(O)C(Oc1ccc(Cl)cc1)n1cncn1 (stereo not given) | – | 6.66 µM (active) |
| Cc1[nH]c(=O)n(C(C)(C)C)c(=O)c1Cl | inactive | – |
| CCOc1nc(NC)nc(NC(=O)NS(=O)(=O)c2ccccc2C(=O)OC)n1 | inactive | – |
| CC1(C)C(C=C(Cl)Cl)C1C(=O)OC(C#N)c1ccc(F)c(Oc2ccccc2)c1 (stereo not given) | inactive | – |
| Clc1ccccc1-c1nnc(-c2ccccc2Cl)nn1 | inactive | – |
| ClC1C(Cl)C(Cl)C(Cl)C(Cl)C1Cl (stereo not given) | inactive | – |
| CCOCN(C(=O)CCl)c1c(C)cccc1CC | inactive | – |
| CC(C)(C)C(O)/C(=C\c1ccc(Cl)cc1Cl)n1cncn1 (stereo not given) | inactive | – |
| CC(C)N(C(=O)COc1nnc(C(F)(F)F)s1)c1ccc(F)cc1 | inactive | – |
| CCS(=O)(=O)c1cccnc1S(=O)(=O)NC(=O)Nc1nc(OC)cc(OC)n1 | inactive | – |
| COc1cc(OC)nc(NC(=O)NS(=O)(=O)c2cc(NC=O)ccc2C(=O)N(C)C)n1 | inactive | – |
| OCCOc1ccccc1 | inactive | – |
| O=C(O)COc1ccc(Cl)cc1Cl | inactive | – |
| O=C(NC(=O)c1c(F)cccc1F)Nc1ccc(OC(F)(F)C(F)OC(F)(F)F)c(Cl)c1 (stereo not given) | inactive | – |
| Cc1cc(C)nc(NC(=O)NS(=O)(=O)c2ccccc2C(=O)OC2COC2)n1 | inactive | – |
| CCC(C)Nc1c([N+](=O)[O-])cc(C(C)(C)C)cc1[N+](=O)[O-] (stereo not given) | inactive | – |
| CNC(=O)CSP(=S)(OC)OC | inactive | – |
